A selection: hits, their analogues and other compounds. The true share with any hit is near 3%.
CF NFkB block: inhibitors of PAF-induced NF-kB signaling, primary screen, cell-based, GFP fluorescence, uHTS; inhibition, % at 5 µM; KKLEB NF-kB-GFP reporter, GFP fluorescence overnight; hit rate 0.86% among 360,000;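 active = at least 50% inhibition at 5 µM, scaled per plate between neutral and stimulator controls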;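 note: PAF is a Pseudomonas aeruginosa culture filtrate used as stimulus; plate controls were PAF-stimulated DMSO wells for no effect and unstimulated DMSO wells for full effect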
HIF-2a block: HIF-2a reporter inhibitors, primary screen, luminescence, 786-0 RCC cells. hit rate 0.72% among 360,000. 786-0 RCC cells HIF-2a reporter, luciferase luminescence, overnight. inhibition, % at 18.8 µM;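 active = inhibition of the luminescence signal of 40% or more relative to plate controls, in a single-dose primary screen at 18.75 µM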
Peg3 promoter: Peg3 promoter-driven luciferase inhibitors, primary screen, cell-based, HeLa, luciferase luminescence; HeLa PEG-Prom luciferase reporter, overnight; inhibition, % at 20 µM; hit rate 1.7% among 360,000; AID 588405, 2011;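 active = inhibition of at least 50% at 20 µM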
MITF TRPM1 inh: inhibitors of MITF-dependent TRPM1 promoter reporter, primary screen, cell-based, SK-MEL-5, single point, luciferase; AID 488899, 2010; hit rate 0.83% among 330,000; SK-MEL-5 TRPM1 promoter luciferase, 24 h; inhibition, % at 12.5 µM;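 active = mean inhibition across replicates of 60% or more, whatever share of single replicates reaches that level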
EBV LMP1 NFkB: EBV LMP1-driven NF-kappaB luciferase reporter inhibitors, primary screen, cell-based, luminescence, single point; LMP1-induced NF-kappaB luciferase reporter cells; inhibition, % at 12.5 µM; hit rate 0.69% among 350,000; AID 504558, 2011; in the data active = inhibition above about 41%;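 note: 0% = neutral control wells and 100% = reference inhibitor control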
KKLEB cytotox: cytotoxicity in KKLEB CF airway cells, primary screen, cytotoxicity control for CF NF-kB inhibitor project, cell-based, uHTS, fluorescence assay plates; KKLEB CF airway cells viability, ATPlite luminescence, overnight; stronger effect = lower value; cells stimulated with P. aeruginosa culture filtrate; activity change (cytotoxicity), % at 5 µM; hit rate 0.36% among 360,000; AID 602141, 2011;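 active = corrected activity change at or below -50% at 5 µM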
Mdm2-MdmX confirm: retested Mdm2-MdmX interaction blockers, confirmation, cell-based, luminescence, single concentration, set 2; inhibition, % at 8 µM; shares compounds with HIF-2a block; SaOS-2 split-luciferase Mdm2/MdmX complementation; AID 504601, 2011; hit rate 99% among 740;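 active = mean inhibition of the luminescence signal across two replicates at or above 26 percent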
Target sequence (O15151 whole entry, looked up): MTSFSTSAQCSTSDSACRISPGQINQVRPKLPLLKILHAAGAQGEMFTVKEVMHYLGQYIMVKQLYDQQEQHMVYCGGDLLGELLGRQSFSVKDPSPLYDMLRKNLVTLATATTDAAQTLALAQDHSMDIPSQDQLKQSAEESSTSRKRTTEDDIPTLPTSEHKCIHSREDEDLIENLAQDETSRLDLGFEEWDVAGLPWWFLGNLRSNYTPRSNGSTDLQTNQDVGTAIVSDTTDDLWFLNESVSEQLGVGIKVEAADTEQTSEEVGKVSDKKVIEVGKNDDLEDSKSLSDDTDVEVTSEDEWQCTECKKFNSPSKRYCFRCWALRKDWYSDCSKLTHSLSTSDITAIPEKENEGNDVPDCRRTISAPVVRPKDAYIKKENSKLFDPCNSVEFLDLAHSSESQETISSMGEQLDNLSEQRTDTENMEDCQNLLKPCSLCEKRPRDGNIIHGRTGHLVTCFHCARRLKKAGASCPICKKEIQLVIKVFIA
Target sequence (Q00987 whole entry, looked up): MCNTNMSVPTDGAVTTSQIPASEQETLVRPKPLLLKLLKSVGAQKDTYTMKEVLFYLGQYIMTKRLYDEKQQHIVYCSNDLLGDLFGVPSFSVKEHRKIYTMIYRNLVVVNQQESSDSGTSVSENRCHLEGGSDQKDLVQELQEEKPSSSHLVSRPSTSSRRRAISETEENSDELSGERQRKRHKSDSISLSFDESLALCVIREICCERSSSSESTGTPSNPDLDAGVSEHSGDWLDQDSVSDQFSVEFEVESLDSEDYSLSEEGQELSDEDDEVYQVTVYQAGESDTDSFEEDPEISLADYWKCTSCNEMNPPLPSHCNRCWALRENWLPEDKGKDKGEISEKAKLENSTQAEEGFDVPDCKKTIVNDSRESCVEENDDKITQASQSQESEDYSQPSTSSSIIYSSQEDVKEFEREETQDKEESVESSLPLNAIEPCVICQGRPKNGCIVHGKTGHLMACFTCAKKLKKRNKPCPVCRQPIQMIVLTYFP
HIF-2a conf: HIF-2a reporter inhibitor retest, confirmation, luminescence, 786-0 RCC cells | hit rate 56% among 1,800 | HIF-2a luciferase reporter luminescence, overnight | shares compounds with HIF-2a block | inhibition, % at 18.8 µM;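 active = mean inhibition across four replicates of at least 40 percent at the single tested concentration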
HIF-1a counter: HIF-1a luciferase reporter signal reduction – MiaPaCa-2 cells, single concentration, counter-screen for HIF-2a inhibitor project, confirmation | inhibition, % at 18.8 µM | AID 651589, 2012 | hit rate 72% among 1,800 | shares compounds with HIF-2a block | MiaPaCa-2 HIF-1a luciferase reporter, desferoxamine, overnight;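 active = mean inhibition of the reporter signal across four replicates at the single tested dose of 50% or more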
Active calls of the source: *; / = not tested or not shown.

SMILES | CF NFkB block | HIF-2a block | Peg3 promoter | MITF TRPM1 inh | EBV LMP1 NFkB | KKLEB cytotox | HIF-2a conf | HIF-1a counter | others
CCc1nc2ccc(C(=O)N3CCN(S(=O)(=O)CC)CC3)cn2c1N(CC)C(=O)NCCc1ccccc1 | -16.4 | -92.1 | -68.7 | / | / | -7.1 | / | /
O=C(CCCCC(=O)NN=Cc1ccc2c(c1)CCC2)NN=Cc1ccc2c(c1)CCC2 | -25.4 | -3.9 | -14.1 | / | -19.5 | 5.2 | / | /
Cc1cccc(S(=O)(=O)N(C)C[C@@H]2OCc3cnnn3CCCC(=O)N([C@@H](C)CO)C[C@@H]2C)c1 | 5.4 | 8.2 | 6.5 | / | -1.8 | 0.8 | / | /
CC(C)N1C(=O)/C(=C/c2nc3ccccc3c(=O)n2-c2ccccc2)c2ccccc21 | 2.6 | 63.8* | 31.8 | 21.8 | 2.6 | 0.9 | 58.9* | 101.7*
O=[N+]([O-])c1ccc(O)c(-c2cc(C(F)(F)F)nc(-c3ccccc3)n2)c1 | 72.1* | 27.0 | 79.1* | 89.5* | 34.8 | -65.0* | / | / | Mdm2-MdmX confirm=102.5*
O=C1OCCC1Sc1nc2cc(Cl)ccc2n1Cc1ccccc1 (configuration not stated) | 8.6 | 50.8* | 9.7 | 1.1 | 2.5 | -4.2 | 3.6 | 7.9
CCOc1cc(N2CCOCC2)c(OCC)cc1NC(=O)c1ccccc1C | 13.8 | -1.2 | 7.8 | -10.6 | 4.7 | -7.9 | / | /
CC1CN(N=Cc2ccc([N+](=O)[O-])o2)C(=N)O1 (configuration not stated) | -82.0 | -6.4 | -3.4 | 53.7 | -1.9 | -3.5 | / | /
O=C(c1ccco1)N1N=C(c2ccccc2O)CC1c1cccs1 (configuration not stated) | -18.8 | -11.1 | 6.3 | / | -0.5 | -5.2 | / | /
C[C@@H]1CN([C@@H](C)CO)C(=O)CCCn2nncc2CO[C@H]1CN(C)S(C)(=O)=O | -20.5 | 7.7 | -5.2 | / | 0.2 | 5.0 | / | /
C=C(C(=O)c1ccccc1)C(CC(=O)c1ccccc1)c1ccccc1 (configuration not stated) | 52.2* | 94.7* | 99.5* | 47.7 | 68.9* | -54.6* | 56.6* | 102.6* | Mdm2-MdmX confirm=102.5*
COC(=O)[C@@]12C[C@@H](CC(=O)N3CCC(c4ccccc4)CC3)C(=O)N(Cc3ccc4c(c3)OCO4)C1=CCC(C)(C)C2 | / | 1.8 | / | / | / | / | / | /
CCCCCN=C(N)N/N=C/c1c[nH]c2ccc(OC)cc12 | 24.8 | 97.6* | 94.8* | 97.1* | -2.2 | -24.0 | 35.3 | 100.1*
CC(=O)Nc1ccc(Nc2cc(C)nc3c(-c4ccccc4)cnn23)cc1 | 18.8 | 52.8* | 38.6 | -1.3 | 12.5 | -10.1 | 77.7* | 92.5*
Cn1nnnc1Sc1ncnc2scc(-c3cccc(Br)c3)c12 | 79.5* | 82.2* | 94.0* | 83.6* | 77.6* | -52.5* | 97.3* | 102.4* | Mdm2-MdmX confirm=103.0*
O=C(Oc1ccc[nH]c1=O)C1CC1 | 17.2 | 5.0 | -2.3 | / | 1.7 | -8.5 | / | /
CCOC(=O)CNC(=O)CSc1ncnc2c1cnn2-c1ccc(C)cc1 | -0.8 | 22.3 | 29.2 | -6.0 | 4.6 | -0.3 | / | /
C=CCSC(=C(C#N)C#N)c1cc2c([nH]1)CCCC2 | 18.0 | 65.8* | 93.8* | 38.6 | -14.6 | -13.9 | 8.7 | 106.2*
Cn1nc(C(C)(C)C)cc1C(=O)N1CCCC(c2cc(C(=O)Nc3ccccc3Cl)no2)C1 (configuration not stated) | 20.9 | -0.3 | 18.8 | / | / | -1.6 | / | /
O=[N+]([O-])c1cnc(Sc2ccncn2)s1 | 74.7* | 94.8* | 109.9* | 83.0* | 37.7 | -14.5 | / | / | Mdm2-MdmX confirm=101.7*
COCCN1C(=O)CN(S(C)(=O)=O)CC1(C)C(=O)Nc1c(C)cccc1C (configuration not stated) | / | -3.3 | / | / | / | / | / | /
CCCc1ccc(-c2cc(C(=O)NN3CCOCC3)c3ccccc3n2)cc1 | -50.4 | -152.2 | -152.8 | -59.6 | -15.3 | -30.1 | / | /
COc1cc([N+](=O)[O-])ccc1-c1ccc(/C=N\n2cnnc2)o1 | -65.6 | 4.2 | 11.9 | 9.4 | -9.5 | 1.8 | / | /
O=C(Nc1ccc(Cl)cc1)/C(=C/c1cccc(O)c1)c1nc2ccccc2s1 | 90.0* | 90.6* | 101.1* | 92.5* | -3.4 | -90.8* | 94.7* | 106.0* | Mdm2-MdmX confirm=102.5*
CC(=O)C(=Cc1ccc(-c2ccccc2)cc1)C(=O)c1ccccc1 | / | 65.1* | / | / | / | / | -18.6 | 103.2*
SMILES | CF NFkB block | HIF-2a block | Peg3 promoter | MITF TRPM1 inh | EBV LMP1 NFkB | KKLEB cytotox | HIF-2a conf | HIF-1a counter | others
CCOC(=O)[C@]12CCC=C1N(Cc1ccc3c(c1)OCO3)C(=O)[C@H](CC(=O)NCc1cccs1)C2 | / | 3.4 | / | / | / | / | / | /
CCN1CCN(CCNC(=O)c2ccc(/C=C3/Sc4ccccc4N(Cc4cccc(Cl)c4)C3=O)cc2)CC1 | 20.9 | 17.4 | 96.6* | 67.5* | -11.5 | -29.0 | / | / | Mdm2-MdmX confirm=102.2*
O=S(=O)(/C(=C\c1ccc(C(F)(F)F)cc1)c1nc2ccccc2[nH]1)c1ccccc1 | 86.0* | 84.5* | 104.8* | 97.1* | 0.8 | -67.6* | 97.6* | 107.4*
Cc1noc(C)c1-c1ccc(C(=O)NCc2cccnc2)c2occc12 | -92.7 | -109.5 | -35.7 | / | / | -0.5 | / | /
CCN(CC)S(=O)(=O)c1cc(NC(=O)Cn2ncc(Cl)c(Cl)c2=O)ccc1C | 89.0* | 96.8* | 101.0* | 85.3* | -59.9 | -65.6* | 47.9* | 104.5* | Mdm2-MdmX confirm=103.0*
CCOP(=O)(OCC)C(Cc1ccc(OC)c(OC)c1)N=C(c1ccccc1)c1ccccc1 (configuration not stated) | 1.3 | -6.3 | 24.7 | / | / | -3.2 | / | /
CO[C@H]1C=CO[C@@]2(C)Oc3c(C)c(O)c4c(O)c(c(C=NN5CCN(C)CC5)c(O)c4c3C2=O)NC(=O)C(C)=CC=C[C@H](C)[C@H](O)[C@@H](C)[C@@H](O)[C@@H](C)[C@H](OC(C)=O)[C@@H]1C | 7.4 | 7.9 | 13.1 | 15.7 | -3.6 | 3.7 | / | /
C[C@@]12C(=O)OC(=O)[C@]1(C)C1CCC2O1 | 83.8* | 78.6* | 84.5* | 80.4* | 36.0 | -2.2 | / | / | Mdm2-MdmX confirm=100.0*
O=C(/C=C/c1ccc(Cl)c([N+](=O)[O-])c1)Nc1ccc(N2CCCC2)c(Cl)c1 | 25.5 | 3.7 | 10.5 | 2.9 | 4.7 | -23.7 | / | /
COc1cc(N2C(=O)C=CC2=O)c(OC)cc1Cl | 22.5 | 40.5* | 105.7* | -4.3 | 8.1 | -2.1 | 80.2* | 0.5
